Bioassay records: PubChem, National Center for Advancing Translational Sciences (NCATS)
BAZ2B block: qHTS Assay for Inhibitors of BAZ2B | Potency, µM (series often up to 114 µM), for inactives: top-dose activity change, negative = inhibition, most hits filed as inhibitors | hit rate 4.4% among 360,000 | Bromodomain adjacent to zinc finger domain protein 2B (Homo sapiens), Q9UIF8 | AlphaScreen BAZ2B-H3K14Ac peptide displacement; also: potency is read from the fitted curve at half-maximal effect; % is scaled to controls: 0 for no effect and ±100 for the full control effect; nearly all actives have a fitted effect of over 60% in size
Target sequence (Q9UIF8 whole entry, looked up, the tested form may be a part): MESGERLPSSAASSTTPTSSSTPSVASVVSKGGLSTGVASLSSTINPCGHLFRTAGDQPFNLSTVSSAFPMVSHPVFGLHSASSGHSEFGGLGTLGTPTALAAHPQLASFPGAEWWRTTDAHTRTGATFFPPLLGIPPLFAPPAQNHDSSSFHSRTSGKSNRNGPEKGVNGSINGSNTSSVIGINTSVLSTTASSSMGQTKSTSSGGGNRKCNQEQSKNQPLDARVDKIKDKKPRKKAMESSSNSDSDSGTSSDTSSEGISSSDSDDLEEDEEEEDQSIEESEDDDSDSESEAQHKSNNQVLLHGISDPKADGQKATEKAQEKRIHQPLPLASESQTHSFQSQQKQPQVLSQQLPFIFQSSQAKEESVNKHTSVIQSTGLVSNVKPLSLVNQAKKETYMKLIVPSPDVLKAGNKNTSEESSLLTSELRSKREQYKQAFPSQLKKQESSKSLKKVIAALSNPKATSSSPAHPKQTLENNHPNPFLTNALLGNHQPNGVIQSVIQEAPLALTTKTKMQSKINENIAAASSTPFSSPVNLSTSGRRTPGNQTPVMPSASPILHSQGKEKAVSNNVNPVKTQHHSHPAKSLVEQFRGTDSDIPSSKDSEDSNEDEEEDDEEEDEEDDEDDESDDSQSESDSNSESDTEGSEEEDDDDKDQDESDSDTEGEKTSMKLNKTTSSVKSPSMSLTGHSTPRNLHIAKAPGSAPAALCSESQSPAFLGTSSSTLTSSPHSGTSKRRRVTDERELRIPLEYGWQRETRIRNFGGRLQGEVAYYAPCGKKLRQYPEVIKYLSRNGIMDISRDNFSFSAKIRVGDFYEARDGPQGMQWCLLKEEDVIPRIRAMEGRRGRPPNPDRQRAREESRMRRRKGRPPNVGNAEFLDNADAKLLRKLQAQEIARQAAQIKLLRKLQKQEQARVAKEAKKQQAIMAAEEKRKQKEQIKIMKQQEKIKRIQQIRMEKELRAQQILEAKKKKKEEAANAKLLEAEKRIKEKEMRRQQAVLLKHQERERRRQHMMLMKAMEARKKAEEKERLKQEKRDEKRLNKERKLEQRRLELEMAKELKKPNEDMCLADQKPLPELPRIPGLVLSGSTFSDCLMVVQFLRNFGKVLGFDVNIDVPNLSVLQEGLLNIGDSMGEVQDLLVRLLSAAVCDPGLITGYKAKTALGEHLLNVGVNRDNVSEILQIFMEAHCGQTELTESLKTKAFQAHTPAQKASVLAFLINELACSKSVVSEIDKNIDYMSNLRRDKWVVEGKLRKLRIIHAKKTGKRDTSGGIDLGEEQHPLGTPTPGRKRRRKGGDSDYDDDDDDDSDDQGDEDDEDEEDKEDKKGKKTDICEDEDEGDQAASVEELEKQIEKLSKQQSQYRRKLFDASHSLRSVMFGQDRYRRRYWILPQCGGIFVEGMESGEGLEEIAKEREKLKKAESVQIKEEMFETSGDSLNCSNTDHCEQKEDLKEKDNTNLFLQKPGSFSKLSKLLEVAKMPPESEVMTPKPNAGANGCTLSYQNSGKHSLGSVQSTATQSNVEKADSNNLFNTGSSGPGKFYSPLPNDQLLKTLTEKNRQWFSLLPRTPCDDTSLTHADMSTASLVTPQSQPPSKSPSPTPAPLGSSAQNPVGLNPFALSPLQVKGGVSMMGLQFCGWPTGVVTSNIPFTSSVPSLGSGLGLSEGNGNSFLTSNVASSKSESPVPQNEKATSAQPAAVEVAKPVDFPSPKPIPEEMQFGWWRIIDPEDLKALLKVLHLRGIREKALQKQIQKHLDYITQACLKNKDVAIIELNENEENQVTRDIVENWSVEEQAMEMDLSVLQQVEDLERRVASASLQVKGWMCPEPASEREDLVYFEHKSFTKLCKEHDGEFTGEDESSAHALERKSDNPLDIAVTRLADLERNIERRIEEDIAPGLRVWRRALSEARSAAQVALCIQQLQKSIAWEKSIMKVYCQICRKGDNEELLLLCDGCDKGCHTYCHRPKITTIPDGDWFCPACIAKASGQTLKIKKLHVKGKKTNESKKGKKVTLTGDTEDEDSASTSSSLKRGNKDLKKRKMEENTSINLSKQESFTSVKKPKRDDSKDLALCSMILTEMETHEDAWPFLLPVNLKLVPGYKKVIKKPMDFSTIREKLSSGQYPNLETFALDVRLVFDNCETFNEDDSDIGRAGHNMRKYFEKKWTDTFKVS
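BAZ2B 50 nM plus b-H3(5-23)K14Ac 50 nM, PBS pH 7.4/0.01% Tween-20, 30 min RT; compound added (max 110 uM), 30 min RT; streptavidin donor/Ni-chelate acceptor beads 10 ug/mL final, 20 min dark; AlphaScreen read.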
PI5P4K alpha inh: qHTS for Inhibitors of phosphatidylinositol 5-phosphate 4-kinase (PI5P4K); hit rate 1.2% among 330,000; Phosphatidylinositol 5-phosphate 4-kinase type-2 alpha (Homo sapiens), P48426; AID 652105, 2013; max response, %; PI5P4Kalpha enzyme, ADP-Glo luminescence, 60 min; hits give low values; active = max response of -50% or lower; inconclusive = between -30% and -50%; inactive = -30% or higher; also: value at the top dose of about 77 µM; % is scaled to controls: 0 for no effect and ±100 for the full control effect
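Reactions run in 0.038 M HEPES pH 7.4, 0.28 mM EGTA, 0.1% CHAPS and 5% DMSO, with PI5P4Kalpha, substrate, compound and 5 microM ATP final, one hour at room temperature. Readout is ADP-Glo luminescence.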
JMJD2A Tudor: qHTS Assay for Inhibitors of JMJD2A-Tudor Domain; hit rate 4.4% among 390,000; AlphaScreen JMJD2A-Tudor / H3K4me3 peptide binding; Potency, µM (top dose mostly 114 µM), for the others: at the highest dose activity change, negative = inhibition, usual class: inhibitors; Lysine-specific demethylase 4A (Homo sapiens), O75164; also: potency is read from the fitted curve at half-maximal effect; % is scaled to controls: 0 for no effect and ±100 for the full control effect; nearly all actives have a fitted effect of over 50% in size
G9a block: qHTS Assay for Inhibitors of Histone Lysine Methyltransferase G9a. G9a H3K9 monomethylation, AlphaScreen, 2 h. Histone-lysine N-methyltransferase EHMT2 (Homo sapiens), Q96KQ7. Potency, µM (doses to about 102 µM), inactives show at the highest dose activity, negative = inhibition, hits mostly inhibitors. hit rate 8.8% among 350,000. AID 504332, 2011; also: potency is read from the fitted curve at half-maximal effect; % is scaled to controls: 0 for no effect and ±100 for the full control effect; nearly all actives have a fitted effect of over 75% in size
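Readings reflect AlphaScreen signal from monomethyl-H3K9 antibody detection. HMT at 20 nM; substrate b-H3K9 500 nM; cofactor SAM 20 uM; 2 h RT reaction; compounds tested as titrations in qHTS with 15 min preincubation.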
HP1b binding inh: HTS for Inhibitors of HP1-beta Chromodomain Interactions with Methylated Histone Tails; Chromobox protein homolog 1 (Homo sapiens), P83916; AlphaScreen HP1-beta / biotin-H3K9me3 peptide binding; Potency, µM (top dose mostly 114 µM), inactives show top-dose activity change, negative = inhibition, hits mostly inhibitors; hit rate 0.56% among 390,000; AID 540317, 2011; also: potency is read from the fitted curve at half-maximal effect; nearly all actives have a fitted effect of over 70% in size
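HP1-beta protein (50 nM final) preincubated 30 min at room temperature with biotinylated H3(1-18)K9me3 peptide (50 nM) in PBS pH 7.4, 0.01% Tween-20, then compound added for 30 min. AlphaScreen streptavidin donor/nickel chelate acceptor beads (10 ug/mL final), 30 min dark, luminescence read.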
PLK1 PBD inh: qHTS for Inhibitors of PLK1-PDB (polo-like kinase 1 - polo-box domain): Primary Screen; Potency, µM, for inactives: max response, negative = inhibition, hits mostly inhibitors; Serine/threonine-protein kinase PLK1 (Homo sapiens), P53350; Plk1 PBD binding of FITC phosphopeptide, fluorescence polarization; hit rate 2.8% among 360,000; also: potency is read from the fitted curve at half-maximal effect; series mostly up to about 57 µM; % is scaled to controls: 0 for no effect and ±100 for the full control effect; nearly all actives have a fitted effect of over 65% in size
Numbers without * were called inactive; ! = a repeat was not active; [ ] = dose if it differs, or a comment. Only some compounds are listed: those with a hit (about 12% of all), similar ones and a draw of the others. Unless noted, calls follow the shape of the dose curve; as a rule, active = well fitted curve in the direction sought with a large enough effect; inconclusive = small, poorly fitted or top-dose-only effect, or another doubt; inactive = no such curve, though single readings can be large; an effect the other way counts as inactive or inconclusive.

O=C(CCl)c1ccc(Cc2ncc(C(F)(F)F)cc2Cl)s1 was read as BAZ2B block inconclusive, PI5P4K alpha inh 2, JMJD2A Tudor 79µM*, G9a block inconclusive, HP1b binding inh 30% and PLK1 PBD inh 2.4µM*.
O=C(Cc1ccc(F)cc1)Nc1cccc(-c2nc3cccnc3s2)c1 was read as BAZ2B block -2%, JMJD2A Tudor -17%, G9a block -36%[59 µM] and HP1b binding inh 15%.
Screening O=C(O)c1ccc(N/N=C/c2cc3cc4c(cc3nc2Cl)OCCO4)cc1 returned BAZ2B block 79µM*, PI5P4K alpha inh -17, JMJD2A Tudor -29%, G9a block inconclusive, HP1b binding inh 10% and PLK1 PBD inh -16%.
`COc1ccc(N2CCN(CCCNC(=O)C(=O)c3c(C)n(C)c4ccccc34)CC2)cc1` gave BAZ2B block 35µM*, PI5P4K alpha inh 2, JMJD2A Tudor inconclusive, G9a block 40µM*, HP1b binding inh 26% and PLK1 PBD inh -8%.
`COc1ccc(S(=O)(=O)Nc2nnc(C(C)(C)C)s2)cc1` gave JMJD2A Tudor -22%, G9a block 1.8µM*, HP1b binding inh -24% and PLK1 PBD inh 7.5µM*.
`CCC(=O)/C=C1\Sc2ccc(OC)cc2N1CC` gave BAZ2B block 2%, JMJD2A Tudor -15%, G9a block 50µM*, HP1b binding inh 26% and PLK1 PBD inh inconclusive.
C/C(CCC1CC(C)OC1=O)=N/Nc1nc(-c2ccccc2)cs1 (stereo not given) was read as BAZ2B block inconclusive, PI5P4K alpha inh 5, JMJD2A Tudor inconclusive, G9a block 8.9µM*, HP1b binding inh -33% and PLK1 PBD inh 30µM*.
Screening CC(C)N(Cc1ccccc1)S(=O)(=O)c1ccc(-c2cc(C(F)(F)F)on2)s1 returned BAZ2B block 36%, JMJD2A Tudor 33%, G9a block 39%[59 µM] and HP1b binding inh 68%.
Screening COC(=O)C1=C(C)N(CCc2ccccc2)C(=O)/C1=C\c1ccco1 returned BAZ2B block 35µM*, PI5P4K alpha inh 2, JMJD2A Tudor 40µM*, G9a block 32µM*, HP1b binding inh -59% and PLK1 PBD inh 2%.
`COc1cccc(NC(=O)CN(C)C(=O)/C=C/c2cn(Cc3ccccc3)nc2-c2cccnc2)c1` gave BAZ2B block -37%, PI5P4K alpha inh 0, JMJD2A Tudor -18%, G9a block -32%, HP1b binding inh 16% and PLK1 PBD inh 5%.
Screening C=CCNc1nc(-c2ccc(O)c(C(N)=O)c2)cs1 returned BAZ2B block inconclusive, PI5P4K alpha inh -58*, JMJD2A Tudor 14µM*, G9a block inconclusive, HP1b binding inh -14% and PLK1 PBD inh 3µM*.
O=C(Cc1coc2cc3c(cc12)CCC3)OCc1cc(=O)n2c(n1)sc1ccccc12 was read as BAZ2B block 50µM*, PI5P4K alpha inh inconclusive, JMJD2A Tudor inconclusive, G9a block -35%[12.7 µM], HP1b binding inh inconclusive and PLK1 PBD inh -25%.
Screening CN(C/C=C/c1ccccc1[N+](=O)[O-])Cc1ccccc1 returned BAZ2B block 56µM*, PI5P4K alpha inh -4, JMJD2A Tudor 28µM*, G9a block -9%[0.501 µM], HP1b binding inh inconclusive and PLK1 PBD inh 2%.
For O=[N+]([O-])c1ccc(SCCc2ccncc2)cc1 the results were BAZ2B block 50µM*, PI5P4K alpha inh inconclusive, JMJD2A Tudor 50µM*!, G9a block 11µM*, HP1b binding inh inconclusive and PLK1 PBD inh 19µM*.
`COC(=O)C1=C(C)NC(=O)/C1=C\c1cc(C)n(-c2ccccc2)c1C` gave BAZ2B block inconclusive, PI5P4K alpha inh 0, JMJD2A Tudor inconclusive, G9a block 40µM*, HP1b binding inh -15% and PLK1 PBD inh 2%.
`CCOc1ccccc1N1CCN(C(=O)c2cc3cc(OC)ccc3[nH]2)CC1` gave BAZ2B block inconclusive, PI5P4K alpha inh 0, JMJD2A Tudor inconclusive, G9a block 35µM*, HP1b binding inh -9% and PLK1 PBD inh -7%.
Screening O=C(CSc1ccc2nnc(-c3cccc(F)c3)n2n1)N1CCCc2ccccc21 returned BAZ2B block 0%, PI5P4K alpha inh 2, JMJD2A Tudor -40%, G9a block inconclusive, HP1b binding inh -9% and PLK1 PBD inh -9%.
CC(=O)C1=C(O)C(=O)N(c2ccccn2)C1c1ccc(Cl)cc1 (stereo not given) was read as BAZ2B block 10%, PI5P4K alpha inh 0, JMJD2A Tudor -3%, G9a block -14%, HP1b binding inh 11% and PLK1 PBD inh -8%.
For COc1ccccc1C(=O)N1CCC(c2c[nH]c3ccccc23)(c2c[nH]c3ccccc23)CC1 the results were BAZ2B block -38%, JMJD2A Tudor -31%, G9a block -35%[59 µM] and HP1b binding inh 6%.
Screening CCc1ccc(NC(=O)CC2C(=O)N(c3cccc(OC)c3)C(=O)N2Cc2ccco2)cc1 (stereo not given) returned BAZ2B block -24%, JMJD2A Tudor -24%, G9a block inconclusive and HP1b binding inh 26%.
CC(C(=O)O)N1C(=O)/C(=C/C=C/c2ccco2)SC1=S (stereo not given) was read as BAZ2B block 2.5µM*, PI5P4K alpha inh -101*, JMJD2A Tudor 3.2µM*, G9a block 3.2µM*, HP1b binding inh inconclusive and PLK1 PBD inh 4.7µM*.
For O=C(CSc1nncn2c1cc1sccc12)Nc1ccc(Br)cc1F the results were BAZ2B block -22%, JMJD2A Tudor -13%, G9a block -4%[59 µM] and HP1b binding inh 26%.
Screening COc1ccc(-c2nnc3ccc(SCC(=O)Nc4cc(C)on4)nn23)cc1 returned G9a block 56µM*.
Screening CC1(C)CCC(=NNC(N)=S)CC1 returned PI5P4K alpha inh 4, JMJD2A Tudor 0.71µM*, HP1b binding inh inconclusive and PLK1 PBD inh -12%.
For COc1ccc(CN(C)CCCn2cnc(C(=O)Nc3ccc(C)c(C)c3)n2)cc1OC the results were PI5P4K alpha inh 11, JMJD2A Tudor -16%, HP1b binding inh 27% and PLK1 PBD inh 0%.
